Test results published in ChEMBL document CHEMBL4513216, “Probing the Open Global Health Chemical Diversity Library for Multistage-Active Starting Points for Next-Generation Antimalarials” (ACS Infect Dis, 2020).
Screen size: about 68,000 compounds; about 2,700 (4%) showed an effect of 50% or more. The entries come from a sample that favours strong results as a whole.

Tested on: Plasmodium berghei
Experiment: Screen against P. berghei liver stage (PbLuc), transformed with Luciferase, at 2uM
Assay type: functional, HepG2
Conditions: tested at 2 uM

Row | Compound | INHIBITION [%]
1 | Cn1nc2c(cc1=O)CN(CCOc1ccccc1C#N)CC2 | -45.4
2 | Cn1c(=O)c2c(n3ncnc13)NC(=O)CC2c1ccc(F)cc1 (stereo not drawn) | 53.55
3 | COc1ccc(C[C@H]2CN(C(=O)c3ccncc3)CC[C@@H]2OC)cc1 | -9.66
4 | COc1cc(OC)cc(C(=O)NCCCNc2ncccn2)c1 | 57.75
5 | O=C(NC1CCCCC1)NC1CCCc2c1cnn2CCO (stereo not drawn) | -39.36
6 | Cc1nc2c(c(NCC3Cc4ccccc4CN3C)n1)CCNCC2 (stereo not drawn) | 43.44
7 | CC(=O)N(C)Cc1cccc(NC(=O)c2cnn(C)c2C)c1 | -7.28
8 | CCS(=O)(=O)N1CCOC(CCCc2ccccc2)C1 (stereo not drawn) | 1.94
9 | Cn1c2c(ccc1=O)CC(NC(=O)c1ccsc1)CC2 (stereo not drawn) | 0.57
10 | Cc1cc(CN2CCC(CNC(=O)c3ccc4[nH]cnc4c3)C2)[nH]n1 (stereo not drawn) | -48.91
11 | CC(CNC(=O)N1CCS(=O)(=O)CC1)Cc1cccs1 (stereo not drawn) | 8.03
12 | CC(OCC1CC1)C(=O)N1CCCN(Cc2cnn(C)c2)CC1 (stereo not drawn) | 47.12
13 | CCc1nccn1C1CCCN(C(=O)c2ccc(OC)c(OC)c2)C1 (stereo not drawn) | -14.17
14 | COc1ccc(S(=O)(=O)NC(=O)COC2CCCC2)cc1 | -43.47
15 | COc1ccccc1CCc1nc(CC2CCN(C)CC2)no1 | 34.46
16 | COCC(C)(C#N)NC(=O)c1cn(-c2cccc(Cl)c2F)nn1 (stereo not drawn) | -10.98
17 | CN(C(=O)Cc1cccs1)C1CCN(c2ccccn2)CC1 | 16.89
18 | Cn1cnc2c1CCN(Cc1csc(Cc3ccccc3)n1)C2 | 33.61
19 | Cc1cnc(N2CCC3(CCN(CC4CC4)C3=O)CC2)nc1 | 51.19
20 | COCCN1C[C@@H](C)[C@@]2(COCCN(C(=O)c3cccs3)C2)C1 | -3.19
21 | c1ccc(CN2CC[C@]3(C[C@@H](Oc4ccccn4)CO3)C2)nc1 | 8.1
22 | CC(C)n1cc(CN2CCCN(C(=O)C(C)n3cccn3)CC2)cn1 (stereo not drawn) | -86.2

Row | Compound | INHIBITION [%]
23 | Fc1ccc(CN2CCC3(CC2)CCN(c2ncccn2)CC3)cc1 | 26.94
24 | Cc1cc(C)n(CCN2CCC(N(C)Cc3noc(C4CC4)n3)C2)n1 (stereo not drawn) | 12.66
25 | NCc1cn(CC2CCCN(C(=O)CC3=CCCCC3)C2)nn1 (stereo not drawn) | 16.72
26 | Cc1cc(-c2nn(C)c(Cl)c2CN2CCCCC(N)C2)no1 (stereo not drawn) | 51.81
27 | CCN(Cc1noc(C2CC2)n1)C(=O)c1onc2ccccc12 | 51.31
28 | Cc1csc(CNc2cnn(CC(C)C)c2)n1 | 3.58
29 | COC(=O)CCCn1ccnc1-c1ccccc1 | 1.42
30 | Cc1ccc(C(=O)NCC(O)c2ccc(Cl)s2)c(=O)[nH]1 (stereo not drawn) | 10.05
31 | O=C(CC1CN(Cc2ccccc2)CCO1)Nc1ccsc1 (stereo not drawn) | 19.53
32 | C=c1ccoc1=C1NN=C(CNCCn2cc(C)cn2)O1 | 32.63
33 | COc1cccc(CN2CCCC(c3nn(C)c4nccnc34)C2)c1 (stereo not drawn) | 22.81
34 | CC(C)c1nc(CN2CCN(C(C)c3nc(C4CC4)no3)CC2)no1 (stereo not drawn) | -42.32
35 | CC(Cc1ccc2c(c1)OCO2)c1cn(CCN2CCCC2)nn1 (stereo not drawn) | 69.71
36 | COc1ccc(OC)c(C2CCN(C(=O)C3CCC(O)CC3)C2)c1 (stereo not drawn) | 55.36
37 | CCN(CC1CCCO1)C(=O)Nc1cc(C(N)=O)ccc1OC (stereo not drawn) | 84.53
38 | CN(C)C(=O)c1cnc2n1CCN(Cc1ccsc1)C2 | 54.89
39 | c1cncc(C2CC3(CCN(c4cnccn4)CC3)c3ccccc32)c1 (stereo not drawn) | -8.91
40 | Cc1nc(C)n(CC2CCCCN2CCCS(C)(=O)=O)n1 (stereo not drawn) | -12.84
41 | Cc1nc(CN(C)C)cc(N2CCCC(COc3ccc(F)cc3)C2)n1 (stereo not drawn) | 40.47
42 | COCCN1CCCn2cnc(CNC3CCCC3)c2C1 | -24.29
43 | O=C(CSCC1CC1)N1CCCC(c2nccn2Cc2ccccn2)C1 (stereo not drawn) | -17.83
44 | Cc1cnn(CC2CN(Cc3nc(C)no3)CCO2)c1 (stereo not drawn) | -35.62

Row | Compound | INHIBITION [%]
45 | N#CC1CCCN(c2ncnc3c2CCN(Cc2ccccc2)CC3)C1 (stereo not drawn) | 51.9
46 | CCn1cc(CN2CCc3nc(-c4ccccn4)nc(O)c3C2)cn1 | 57.4
47 | NS(=O)(=O)c1cnn(CCC(=O)N(Cc2ccccc2)C2CC2)c1 | -102.2
48 | O=C(C1CCCOC1)N1CCCCc2ccccc21 (stereo not drawn) | 16.09
49 | Cc1cnc(N2CCCC3(COCCN(c4ccc(C)nn4)C3)C2)nc1 (stereo not drawn) | 20.21
50 | Cc1cc(CNc2ccc3nc(C)sc3c2)no1 | -32.33
51 | CCOCCCNC(=O)C1(C)CCC(=O)N1Cc1ccccc1F (stereo not drawn) | 15.96
52 | COCCn1cc(NC(=O)NCC(C)N2CCOCC2)cn1 (stereo not drawn) | 20.77
53 | Cc1ccc(S(=O)(=O)NC(=O)CCc2ccccc2)cc1N(C)C | 0.01
54 | Cc1ncnc2c1CCN(C(=O)c1ccncc1F)CC2 | 6.81
55 | CCc1ccccc1C(=O)NS(=O)(=O)CCCC#N | -32.8
56 | Cn1c(N)nnc1SCc1ccc(Cl)cc1Br | 45.82
57 | Cc1cc(N2CCC(Cc3cnccn3)C2)ncn1 (stereo not drawn) | -10.89
58 | CC(C)CN(CC(O)c1ccc(F)cc1)C(=O)c1cc[nH]n1 (stereo not drawn) | 10.91
59 | CCN(CC)Cc1ccccc1NCc1c(C)noc1C | 71.91
60 | c1cnn(CC2CN(Cc3nc(C4CC4)no3)CCO2)c1 (stereo not drawn) | 9.41
61 | Cc1ccc(CN2CC[C@@H]3O[C@@H](C(=O)N4CCN(C)CC4)C[C@@H]32)cc1 | 41.55
62 | CCc1nc2ccccc2c(=O)n1CC1(O)CCN(C(=O)C2CC2)CC1 | 29.89
63 | O=C(NCCCn1nc2ccccn2c1=O)NC1CCC(O)CC1 (stereo not drawn) | 8.3
64 | C[C@@H]1CN(CC(C)(C)N2CCCCC2)CC[C@@]1(O)C1CC1 | 12.62
65 | CCCn1nc(C)c2c1NC(=O)CC2c1ccc(CN2CCCC2)s1 (stereo not drawn) | 5.02
66 | CC(=O)N1CC[C@@H]2CN(Cc3ccncc3)S(=O)(=O)[C@@H]2CC1 | -66.17

Row | Compound | INHIBITION [%]
67 | CCC(C)NC(=O)c1cccc(CNCc2csc(C(C)C)n2)c1 (stereo not drawn) | -21.15
68 | Cc1nc(CN2CCCN(Cc3nc4c(F)cccc4[nH]3)CC2)no1 | 27.86
69 | CCN(CC)CCNC(=O)c1nn(CC)cc1Cl | 54.07
70 | Cc1ccc(C(=O)N2CC3(CCCCC3)c3cc(C(=O)O)ccc32)cn1 | -46.89
71 | CCOCCCNc1ncc(-c2cccc(F)c2)c(-c2nccn2C)n1 | 55.72
72 | CCc1nnc(SC2CCCN(c3cccc(F)c3)C2=O)n1C (stereo not drawn) | 77.68
73 | COCCC1(C(=O)O)CCCN(Cc2cc3c(cc2C)OCO3)C1 (stereo not drawn) | -48.91
74 | CC(C)N(C)Cc1cnc2n1CCN(S(=O)(=O)c1ccccc1)C2 | 29.3
75 | Cc1nnc(CN2CCC(Oc3ccc(F)cc3)CC2)o1 | -4.89
76 | CC(=O)N1CCCN(C(=O)c2cnn(-c3ccccc3Cl)c2)CC1 | 82.5
77 | CN(Cc1ccno1)C(=O)c1cccc(CC2CCNCC2)c1 | 38.67
78 | Cc1cnc(CN(C)C2CCN(Cc3ccc(Cl)s3)C2)o1 (stereo not drawn) | -39.39
79 | CNc1cc(C2CN(Cc3scnc3C)CCO2)nc(C)n1 (stereo not drawn) | -1.07
80 | O=C(CC1CCc2ccccc21)NC1(C(=O)O)CCCC1 (stereo not drawn) | 16.93
81 | CCc1c(C(=O)O)nnn1-c1cc(C)cc(C)c1 | -50.41
82 | O=C(CCNc1ncccn1)NCc1ccc(Br)s1 | 64.22
83 | Cc1ccc(C(=O)N2C[C@H]3CCC[C@@]3(COCc3cccnc3)C2)s1 | -5.01
84 | CC(C)c1ccc(C(CN)N2CCc3sccc3C2)cc1 (stereo not drawn) | 11.74
85 | CN(C)CC1CN(Cc2nc(-c3cccnc3)no2)CCO1 (stereo not drawn) | 52.17
86 | CNC(=O)C(C)(C)NC(=O)c1cc(COc2ccccc2OC)[nH]n1 | -25.61
87 | O=C(NCCc1cccs1)[C@]12COC[C@H]1CN(c1ncccn1)C2 | 44
88 | COCCN(Cc1cccs1)C(=O)c1ccc(=O)n(C)c1 | 29.13

Row | Compound | INHIBITION [%]
89 | Cc1nonc1C(=O)N1CCc2c(ncn2CCc2ccccc2)C1 | 17.2
90 | CN1CC2(CCN(C(=O)c3ccc4c(=O)n(C)cnc4c3)CC2)CC1=O | -7.68
91 | Nc1nnc(Cn2nnc(-c3ccccc3F)n2)s1 | 39.58
92 | O=C(Nc1ccc(F)cc1)N(CCC(F)(F)F)C[C@H](O)CO | 5
93 | CCS(=O)(=O)CCN1CCN(C2CCC(C(C)C)CC2)CC1 (stereo not drawn) | 20.83
94 | CN(C)Cc1nc(C(C)(C)NC(=O)C2CC(=O)N(CC3CC3)C2)no1 (stereo not drawn) | 17.39
95 | CC(C)NC(=O)CC1[C@H]2CN(C(=O)Cc3ccccn3)C[C@@H]12 (stereo partly drawn) | 33.39
96 | O=C1CC(NS(=O)(=O)N2CCOCC2)CN1CCc1ccccc1 (stereo not drawn) | 43.44
97 | CC(Cn1ccnc1)NC(=O)N1CCN(Cc2ccco2)CC1 (stereo not drawn) | 32.64
98 | O=C(CCc1ccccc1Br)NCC(=O)NCc1ccccc1 | -13.34
99 | Cc1nnc(CN(Cc2ccc3c(c2)OCO3)C2CCC(C)CC2)o1 (stereo not drawn) | -37.84
100 | COC(=O)c1sc(C(NC(=O)c2ccccc2)C2CC2)nc1C (stereo not drawn) | -13.12
101 | c1cnc(-c2nc(CN3CCn4c(nnc4C4CC4)C3)cs2)nc1 | 63.64
102 | CCC(=O)c1cccc(S(=O)(=O)NC(C)C#N)c1 (stereo not drawn) | 31.51
103 | CCc1cc(C(=O)N[C@@H]2CC[C@@H](N3CCOCC3)[C@@H]2O)no1 | -49.75
104 | O=C(Cn1cc(C(=O)O)ccc1=O)Nc1ccc(F)cc1Cl | -5.95
105 | CC(=O)NC1CCN(c2ncnc3c2c(C)nn3C)C1 (stereo not drawn) | 32.56
106 | COc1ccccc1[C@@H]1CN(Cc2c(C)noc2C)C[C@H]1C(=O)O | 68.39
107 | COCc1nc(C2CC2)nn1-c1cc(Cl)ccc1OC | 52.98
108 | Cc1ccc(CN2C[C@@H]3C[C@H](C(=O)NCC4CC4)N(C)[C@@H]3C2)o1 | 21.06
